In the supplement of paper PMC10811239 one finds bioluminescence data, which are given here for 38 compounds.

For this assay, the system named is LEGO organoid PTN (PTEN-/-; TP53-/-; NF1-/-). Briefly: bioluminescence (viable cell) signal fold change after vs before treatment, normalised to DMSO (ratio); higher = more tumour cell growth / less inhibition. Particulars: 10 µM; treatment time 6 days. On the procedure: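 Luc2-labelled iPSC-derived glioblastoma-like organoids (LEGOs, genotypes PT = PTEN-/-;TP53-/-, PTCC = plus CDKN2A/B-/-, PTN = plus NF1-/-) were treated with 10 uM drug for 6 days (applied every other day) at 37 C. Bioluminescence imaging was done before treatment and 2 days after the last dose. BLI signals were normalised to the DMSO control on the same day and then to the pre-treatment signal (N=3).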
In the case of `O=C(O)c1cc(/N=N/c2ccc(S(=O)(=O)Nc3ccccn3)cc2)ccc1O` [Sulfasalazine], the bioluminescence came to 0.504.

As for `CCc1c2c(nc3ccc(OC(=O)N4CCC(N5CCCCC5)CC4)cc13)-c1cc3c(c(=O)n1C2)COC(=O)[C@]3(O)CC.Cl.O.O.O` [Irinotecan hydrochloride trihydrate], the bioluminescence amounted to 1.15. Consider `CO/N=C(\C(=O)N[C@@H]1C(=O)N2C(C(=O)[O-])=C(C[N+]3(C)CCCC3)CS[C@H]12)c1csc(N)n1.Cl.Cl.O` [Cefepime Dihydrochloride Monohydrate], for which the bioluminescence came out at 1.59. The figure for `Cl.OC[C@H]1NC[C@H](O)[C@@H](O)[C@H]1O` [Migalastat hydrochloride] is 0.719. `O=C(O)Cc1ccccc1Nc1c(Cl)cccc1Cl` [Diclofenac]: the bioluminescence was determined as 1.13. The figure for `Cc1nc(Nc2ncc(C(=O)Nc3c(C)cccc3Cl)s2)cc(N2CCN(CCO)CC2)n1` [Dasatinib] is 2; for `Cc1ccccc1C(OCCN(C)C)c1ccccc1.Cl` (stereo not drawn) [Orphenadrine hydrochloride] it is 1.59. Under `Cc1ccccc1C(OCCN(C)C)c1ccccc1.O=C(O)CC(O)(CC(=O)O)C(=O)O` (stereo not drawn) [Orphenadrine Citrate] stands 0.98; under `CCCCCCCCc1ccc(CCC(N)(CO)CO)cc1.Cl` [Fingolimod hydrochloride], 0.473.

As to `Cl.OC(CCN1CCCC1)(c1ccccc1)C1CCCCC1` (stereo not drawn) [Procyclidine hydrochloride], the bioluminescence worked out at 0.656. The figure for `C[C@]12C=CC(=O)C=C1CC[C@@H]1[C@@H]2C(=O)C[C@@]2(C)[C@H]1CC[C@]2(O)C(=O)CO` [Prednisone] is 1.29; for `Cl.N=C(N)NC(=O)Cc1c(Cl)cccc1Cl` [Guanfacine hydrochloride] it is 0.496.

With `NC(=O)c1ncn([C@@H]2O[C@H](CO)[C@@H](O)[C@H]2O)n1` [Ribavirin], the bioluminescence amounted to 0.822. Turning to `C[C@@](Cc1ccc(O)c(O)c1)(NN)C(=O)O.O` [Carbidopa Hydrate], the bioluminescence worked out at 1.55. For `O=C(CCCN1CC=C(n2c(=O)[nH]c3ccccc32)CC1)c1ccc(F)cc1` [Droperidol], the bioluminescence worked out at 0.372. Regarding `CCCOc1ccc(S(=O)(=O)NCCC2CCCN2C)cc1-c1nc2c(CCC)nn(C)c2c(=O)[nH]1` (stereo not drawn) [Udenafil], the bioluminescence is 1.09.

In the case of `CC[C@@H]1/C=C(\C)C[C@H](C)C[C@H](OC)[C@H]2O[C@@](O)(C(=O)C(=O)N3CCCC[C@H]3C(=O)O[C@H](/C(C)=C/[C@@H]3CC[C@H](Cl)[C@H](OC)C3)[C@H](C)[C@@H](O)CC1=O)[C@H](C)C[C@@H]2OC` [Pimecrolimus], the bioluminescence is 0.347. Under `N#Cc1ccc2[nH]cc(CCCCN3CCN(c4ccc5oc(C(N)=O)cc5c4)CC3)c2c1` [Vilazodone] stands 0.898; under `CS(=O)(=O)CCNCc1ccc(-c2ccc3ncnc(Nc4ccc(OCc5cccc(F)c5)c(Cl)c4)c3c2)o1.Cc1ccc(S(=O)(=O)O)cc1.Cc1ccc(S(=O)(=O)O)cc1` [Lapatinib Ditosylate], 0.778; under `Cc1cccc(C)c1OCC(=O)N[C@@H](Cc1ccccc1)[C@@H](O)C[C@H](Cc1ccccc1)NC(=O)[C@H](C(C)C)N1CCCNC1=O` [Lopinavir], 0.66. The figure for `CN(C)CCc1c[nH]c2ccc(C[C@H]3COC(=O)N3)cc12` [Zolmitriptan] is 1.34; for `CCC1=C[C@@H]2CN(C1)Cc1c([nH]c3ccccc13)[C@@](C(=O)OC)(c1cc3c(cc1OC)N(C)[C@H]1[C@@](O)(C(=O)OC)[C@H](OC(C)=O)[C@]4(CC)C=CCN5CC[C@]31[C@@H]54)C2.O=C(O)[C@H](O)[C@@H](O)C(=O)O.O=C(O)[C@H](O)[C@@H](O)C(=O)O` [Vinorelbine Tartrate] it is 0.805; for `NC(=O)N1c2ccccc2CC(=O)c2ccccc21` [Oxcarbazepine] it is 1.05. As to `O=C1CCc2ccc(OCCCCN3CCN(c4cccc(Cl)c4Cl)CC3)cc2N1` [Aripiprazole], the bioluminescence stood at 0.284. Regarding `O=NN(CCCl)C(=O)NC1CCCCC1` [Lomustine], the bioluminescence was 1.92. For `CC1=C(CC(=O)O)c2cc(F)ccc2/C1=C\c1ccc(S(C)=O)cc1` (stereo not drawn) [Sulindac], the bioluminescence stood at 1.47.

For the compound `NS(=O)(=O)c1cc2c(cc1Cl)N=CNS2(=O)=O` [Chlorothiazide], the bioluminescence came to 1.33.

As to `Cc1cn(-c2cc(NC(=O)c3ccc(C)c(Nc4nccc(-c5cccnc5)n4)c3)cc(C(F)(F)F)c2)cn1` [Nilotinib], the bioluminescence was found to be 3.9. The figure for `C[C@@H](O[C@H]1OCCN(Cc2nc(=O)[nH][nH]2)[C@H]1c1ccc(F)cc1)c1cc(C(F)(F)F)cc(C(F)(F)F)c1` [Aprepitant] is 1.21; for `CCC1(c2ccccc2)C(=O)NCNC1=O` [Primidone] it is 0.89. The figure for `CC(=O)c1c(C)c2cnc(Nc3ccc(N4CCNCC4)cn3)nc2n(C2CCCC2)c1=O.O=S(=O)(O)CCO` [Palbociclib Isethionate] is 1.14; for `CCCNS(=O)(=O)Nc1ncnc(OCCOc2ncc(Br)cn2)c1-c1ccc(Br)cc1` [Macitentan] it is 0.938.

`CN[C@H]1CC[C@@H](c2ccc(Cl)c(Cl)c2)c2ccccc21.Cl` [Sertraline hydrochloride]: the bioluminescence was 1.32. Under `N=C(N)NCCCC[C@@H]1NC(=O)CCSSC[C@@H](C(N)=O)NC(=O)[C@@H]2CCCN2C(=O)[C@H](Cc2c[nH]c3ccccc23)NC(=O)[C@H](CC(=O)O)NC(=O)CNC1=O` [Eptifibatide] stands 0.917; under `C[C@H]1[C@H](NC(=O)/C(=N\OC(C)(C)C(=O)O)c2csc(N)n2)C(=O)N1S(=O)(=O)O` [Aztreonam], 1.4. The figure for `CN1CC(=O)N2[C@H](c3ccc4c(c3)OCO4)c3[nH]c4ccccc4c3C[C@@H]2C1=O` [Tadalafil] is 0.562; for `Nc1cccc2c1CN(C1CCC(=O)NC1=O)C2=O` (stereo not drawn) [Lenalidomide] it is 3.63; for `CC[C@@]1(O)C(=O)OCc2c1cc1n(c2=O)Cc2cc3c(CN(C)C)c(O)ccc3nc2-1.Cl` [Topotecan hydrochloride] it is 0.171.
